An excerpt weighted towards active compounds, which were near 4.3% of everything screened.
uPA surface inh: blocks generation of uPA at the cell surface; cell surface uPA generation assay, qHTS; Potency, µM (titrated, usually from 38.3 µM), for the others: at the top dose activity change, negative = inhibition, most hits filed as inhibitors; 330,000 compounds, 0.31% hits; AID 540303; active = well fitted inhibition curve with a large enough effect; inconclusive = small, poorly fitted or top-dose-only effect; inactive = no such curve, though single readings can be large or run the other way; tested in mouse RAW 264.7 cells; also: potency is read from the fitted curve at half-maximal effect; % is scaled to controls: 0 for no effect and ±100 for the full control effect; nearly all actives have a fitted effect of over 55% in size
Giardia kill: Giardia lamblia killing; Giardia lamblia trophozoite viability; activity change, % at 7.66 µM, hits read low; 340,000 compounds, 0.15% hits; in the data active = activity change below about -80%; inconclusive = between about -30% and that limit;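 also: parasites exposed to compound for two days anaerobically before the ATP read; % is scaled to controls: 0 for no effect and ±100 for the full control effect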
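Luminescent ATP signal served as the viability read-out, measured 15-30 min after adding ATP detection reagent to trophozoites that had been incubated with compounds for 48 hrs at 37 deg C anaerobically at 100 cells/well.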
SW480 rereplic: DNA re-replication induction in SW480 cells; Potency, µM (series often up to 46.1 µM), inactives show at the top dose re-replication activation, hits mostly activators; SW480 DNA re-replication, Hoechst DNA content imaging, 48 h; 340,000 compounds, 1.8% hits; also: potency is read from the fitted curve at half-maximal effect; % of control where 0% means no effect; nearly all actives have a fitted effect of over 55% in size
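Compounds, transferred as 23 nL by pin tool, were incubated with cells for 48 hr; DNA content per nucleus was then quantified by Hoechst staining and fluorescence plate imaging.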
MCF10A rerep: inducers of DNA re-replication in MCF 10A breast cells | MCF 10A DNA re-replication, Hoechst nuclear intensity, 48 h | Potency, µM (highest dose often 46.1 µM), for inactives: at the highest dose activity, positive = re-replication, hits mostly activators | 350,000 compounds, 2.9% hits; also: potency is read from the fitted curve at half-maximal effect; % of control where 0% means no effect; nearly all actives have a fitted effect of over 50% in size
Active calls of the source: *. Unless noted, calls follow the shape of the dose curve; as a rule, active = well fitted activation curve with a large enough effect; inconclusive = small, poorly fitted or top-dose-only effect; inactive = no such curve, though single readings can be large or run the other way.

How did Fc1ccc(Nc2nc(N3CCOCC3)c3ccccc3n2)cc1 do in these assays?
uPA surface inh: 13%; Giardia kill: 41; SW480 rereplic: 4%; MCF10A rerep: inconclusive

Results for CCc1nc(C)c(-c2ccccc2)c(=O)[nH]1 ?
uPA surface inh: 0%; Giardia kill: 0; SW480 rereplic: 18µM*; MCF10A rerep: inconclusive

What do the screens show for `COCCN(C(=O)c1ccc(C)c(S(=O)(=O)N2CCOCC2)c1)c1c(N)n(CC(C)C)c(=O)[nH]c1=O`?
uPA surface inh: 3%; Giardia kill: 28; SW480 rereplic: 6%; MCF10A rerep: 3%

What do the screens show for `CC1(C)CC2CC(C)(CN2S(=O)(=O)c2cccc(C(N)=O)c2)C1` (centres undefined)?
uPA surface inh: 15%; Giardia kill: inconclusive; SW480 rereplic: -7%; MCF10A rerep: 1%

What do the screens show for `Cc1ccccc1NC(=O)c1ccccc1NC(=O)Cc1cccc2ccccc12`?
uPA surface inh: 9%; Giardia kill: -17; SW480 rereplic: -5%; MCF10A rerep: inconclusive

Results for COC(=O)C1C2CC3c4[nH]c5cc(OC)ccc5c4CCN3CC2CC(OC)C1OC (centres undefined) ?
SW480 rereplic: 2%; MCF10A rerep: 22%

What do the screens show for `CCOC(=O)NC(=O)CSc1nnnn1-c1ccc(Cl)cc1`?
uPA surface inh: 7%; Giardia kill: 8; SW480 rereplic: 5.2µM*; MCF10A rerep: 1.8µM*

What do the screens show for `CN1CCN(C2=Cc3ccccc3Sc3cc(F)c(F)cc32)CC1`?
uPA surface inh: 4%; Giardia kill: -3; SW480 rereplic: 1%; MCF10A rerep: -14%

How did CCN1CCN(C(=O)CCCCCn2c(=O)[nH]c3cc(C(=O)OC)ccc3c2=O)CC1 do in these assays?
uPA surface inh: 2%; Giardia kill: 6; SW480 rereplic: -1%; MCF10A rerep: 2%

How did Cc1ccc(-n2nc3ccc(NC(=O)/C=C/c4ccco4)cc3n2)cc1 do in these assays?
uPA surface inh: -5%; Giardia kill: 0; SW480 rereplic: inconclusive; MCF10A rerep: 12µM*

How did N=C1C(c2ccccc2)=C(O)CN1c1ccc2c(c1)OCO2 do in these assays?
uPA surface inh: -1%; Giardia kill: -9; SW480 rereplic: 2%; MCF10A rerep: 16µM*

What do the screens show for `CCN(CC)c1ccc(-c2nnc(SCC(=O)Nc3ccccc3C#N)n2-c2ccccc2)cc1`?
uPA surface inh: -9%; Giardia kill: -23; SW480 rereplic: 10%; MCF10A rerep: 27%

What do the screens show for `CC(C)NS(=O)(=O)c1ccc2[nH]c3nc(SCC(=O)Nc4ccc(F)c(F)c4)nnc3c2c1`?
Giardia kill: -18

What do the screens show for `Oc1cc(-c2ccc(N3CCCCC3)nc2)cc2cccnc12`?
uPA surface inh: inconclusive; Giardia kill: -14; SW480 rereplic: 0.82µM*; MCF10A rerep: inconclusive

What do the screens show for `Cc1ccc2nc(Cl)c(/C=N/Nc3ccc(C(=O)O)cc3)cc2c1`?
uPA surface inh: 4µM*; Giardia kill: inconclusive; SW480 rereplic: inconclusive; MCF10A rerep: 16µM*

Results for O=C(C1CN(C(=O)c2cc3cc(Cl)ccc3o2)c2ccccc2O1)N1CCCCC1 (centres undefined) ?
uPA surface inh: -5%; Giardia kill: -3; SW480 rereplic: 1%; MCF10A rerep: inconclusive

What do the screens show for `O=C(CN1CCCCC1)Nc1ccccc1Oc1ccccc1`?
uPA surface inh: 5%; Giardia kill: -24; SW480 rereplic: -122%; MCF10A rerep: 18µM*

What do the screens show for `Clc1ccc(CSc2nnc(-c3c[nH]c4ccccc34)o2)cc1`?
uPA surface inh: 5%; Giardia kill: 25; SW480 rereplic: 1%; MCF10A rerep: 21µM*

How did COc1ccc(OC)c(/C=C/c2[nH]c(=O)[nH]c(=O)c2[N+](=O)[O-])c1 do in these assays?
uPA surface inh: 3%; Giardia kill: 3; SW480 rereplic: 2%; MCF10A rerep: 5.2µM*

Results for Cc1ccc2nc(N3CCN(CCO)CC3)nc(-c3ccccc3)c2c1 ?
uPA surface inh: -1%; Giardia kill: -24; SW480 rereplic: 12µM*; MCF10A rerep: 3.7µM*

What do the screens show for `Cc1cc(NC(=O)/C(C#N)=C/c2ccc(-c3cccc(C(F)(F)F)c3)o2)n(-c2ccccc2)n1`?
uPA surface inh: 1%; Giardia kill: 4; MCF10A rerep: inconclusive

Screens as filed in PubChem BioAssay.
